In publication PMC4552634, “A New Set of Chemical Starting Points with Plasmodium falciparum Transmission-Blocking Potential for Antimalarial Drug Discovery” (PLoS ONE, 2015):
The campaign covered roughly 13,000 compounds. About 3,200 (25%) showed an effect of 50% or more. This is one part of the list.

Each compound was assayed on P. falciparum stage V gametocytes. Conditions: 48 h, 5 µM; inhibitor.
Parameters: BacTiter-Glo ATP luminescence viability of purified stage V gametocytes in 384-well plates, per cent inhibition versus DMSO

| SMILES | % Inhibition [%] |
| --- | --- |
| c1ccc(CNCc2cccc(-c3cccc(-c4nc5ccccc5[nH]4)c3)c2)cc1 [TCMDC-132698] | -20.89 |
| COc1cc2nc(N3CCC(CNC(=O)c4ccc(-c5ccc(C(=O)N(C)C)cc5)c(OCCO)c4)CC3)nc(N)c2cc1OC [TCMDC-138742] | 39.21 |
| CC(CN(C)C)C(=O)Nc1ccc(-c2cccc(-c3nc4ccc(C(F)(F)F)cc4[nH]3)c2)cc1 (stereo not drawn) [TCMDC-137109] | -30.4 |
| O=C1OC(c2cc3ccccc3n2S(=O)(=O)c2ccccc2)(c2cc3ccccc3n2S(=O)(=O)c2ccccc2)c2ccccc21 [TCMDC-131245] | 29.52 |
| Oc1ccc2[nH]cc(C3CCN(CCCNCc4ccc(-c5ccccc5)cc4)CC3)c2c1 [TCMDC-139047] | 101.4 |
| CCCCCCN1CCC(CNCc2cccc(Cl)c2)CC1 [TCMDC-141678] | 45.32 |
| O=C(NC1CC1c1ccccc1)N(CCCn1ccnc1)Cc1csc(-c2ccc(CNCc3ccccc3)cc2)n1 (stereo not drawn) [TCMDC-141644] | 86.73 |
| COc1ccc(-n2cc(CNCCCn3ccnc3)c(-c3cccc(F)c3)n2)cc1 [TCMDC-124651] | 46.38 |
| C=CCOC(=O)N1CCC(CNCc2ccc(-c3cccc(-c4nc5cccc(C)c5[nH]4)c3)cc2)C1.O=C(O)C(F)(F)F (stereo not drawn) [TCMDC-133039] | 9.6 |
| Cc1ccoc1C(=O)Nc1cccc(-c2cccc(-c3nc4ccccc4[nH]3)c2)c1 [TCMDC-136834] | -43.19 |
| Cn1nc(-c2ccc(NC(=O)Nc3cc(C(F)(F)F)cc(C(F)(F)F)c3)c(F)c2)c2cnc(NCCN3CCOCC3)nc21 [TCMDC-141560] | 5.577 |
| Cc1cccc(CNc2nc(C)cc(N[C@@H](CC(C)C)C(=O)NCCOc3ccccc3)n2)c1 [TCMDC-134892] | -42.27 |
| COc1ccc(Nc2nc(N3CCCC3)c3ccccc3n2)cc1.Cl [TCMDC-124381] | -67.29 |
| CCN(CC)CCNC(=O)c1ccc(NC(=O)c2oc3c(Cl)cccc3c2C)cc1 [TCMDC-125463] | 22.65 |
| Cc1ccc(C(=O)Cn2nc(-c3ccc(C)c(S(=O)(=O)N4CCCCC4)c3)ccc2=O)cc1 [TCMDC-124714] | 32.41 |
| CC(=O)c1ccc(N2CCN(C(=O)Nc3ccc(Cl)cc3)CC2)cc1 [TCMDC-125821] | -3.219 |
| Cc1cc2nc(-c3ccc(C(=O)NCc4ccc(Cl)c(Cl)c4)cc3)[nH]c2cc1C [TCMDC-140430] | 14.5 |
| COc1ccc(CNC2Cc3ccccc3C2)cc1-c1cccc(S(=O)(=O)NCCN2CCCC2)c1 [TCMDC-132269] | 112.5 |
| COc1ccc(C2CCN(CCCCNC(=O)c3ccc(NC(=O)c4ccc(Cl)cc4)cc3)CC2)c(C)c1 [TCMDC-138359] | -1.308 |
| N#Cc1cccc(-c2cccc(C(=O)NC3CCC(CCN4CCc5ccc(C#N)cc5CC4)CC3)c2)c1 (stereo not drawn) [TCMDC-139681] | -20.07 |
| COc1cc2c(cc1C(F)(F)F)N(C(=O)Nc1cc(F)cc(-c3cncnc3)c1)CC2 [TCMDC-139039] | -11.26 |

| SMILES | % Inhibition [%] |
| --- | --- |
| O=C(/C=C/c1ccc(Cl)c(Cl)c1)NCCCCCN1CCC(NC(=S)Nc2ccc(Cl)c(Cl)c2)CC1 [TCMDC-135903] | -7.54 |
| N#Cc1ccc(C(=O)Nc2cccc(-c3ccc(CN4CCCC4)cc3)c2)cc1 [TCMDC-132639] | 23.71 |
| Cc1nnsc1C(=O)Nc1cccc(-c2ccc(-c3nc4cccc(C)c4[nH]3)s2)c1 [TCMDC-137091] | 82.4 |
| OC(c1ccc2ccccc2c1)C1CN(CCc2ccccc2)CCC1(O)c1ccccc1 (stereo not drawn) [TCMDC-131995] | 4.082 |
| O=C(NCCCCCN1CCC(c2c[nH]c3ccccc23)CC1)Nc1cccc(Br)c1 [TCMDC-139116] | -20.19 |
| CN(C)CCC1CCN(CCS(=O)(=O)c2cccc(Nc3ccc(-c4cccc(F)c4)cn3)c2)CC1 [TCMDC-134375] | 43.14 |
| CCCNCc1ccc(-c2ccc(CN(CC3CCCO3)C(=O)C3CC(=O)c4ccccc43)cc2)nc1 (stereo not drawn) [TCMDC-141533] | 69.47 |
| COc1cccc(CC(=O)NC2CCN(c3ccnc4cc(Cl)ccc34)C2)c1 (stereo not drawn) [TCMDC-133664] | 6.238 |
| CC(=O)Nc1cccc(C(=O)Nc2cccc(-c3csc(-c4nc5ccccc5[nH]4)c3)c2)c1 [TCMDC-132398] | -2.258 |
| CCCC1(NC[C@@H](O)[C@H](Cc2ccccc2)NC(=O)c2cc(NCC)cc(N3CCCCS3(=O)=O)c2)CC1 [TCMDC-135192] | 21.27 |
| O=C(N[C@H](CC1CCCCC1)C(=O)NC1CCCc2ccccc21)c1ccc(O)c(-c2cccc([N+](=O)[O-])c2)c1 (stereo partly drawn) [TCMDC-140799] | 21.9 |
| Cc1cc(F)ccc1[C@H]1CNCCN1C(=O)N(C)[C@@H](C)c1cc(C(F)(F)F)cc(C(F)(F)F)c1 [TCMDC-138495] | 76.86 |
| [O-][s+]1c(Cl)c(-c2ccc(Cl)cc2)c2ccc(Cl)cc21 (stereo not drawn) [TCMDC-124011] | 120.8 |
| Fc1ccccc1COc1ccc(Nc2ncnc3ccc(I)cc23)cc1Cl [TCMDC-138627] | 9.829 |
| COc1ccc2nc(C)cc(NC3Cc4ccccc4C3)c2c1.Cl [TCMDC-138978] | 40.25 |
| O=C(Nc1ccc(OC2CCN(Cc3ccsc3)CC2)c(Cl)c1)c1cccs1 [TCMDC-133740] | -2.262 |
| Cc1ccc(NC(=O)c2ccc(C(=O)NC3CCN(CC4CCCCC4)CC3)cc2)cc1 [TCMDC-136747] | -26.65 |
| CN(C)CCC(O)C=C(c1ccc(Cl)cc1)c1ccc(Cl)cc1 (stereo not drawn) [TCMDC-132094] | 12.81 |
| CC(CC1CCCCC1)NCc1ccccc1OCCC(=O)N1CCCC1C(N)=O (stereo not drawn) [TCMDC-140917] | -9.137 |
| O=C(Nc1ccc(-c2ccc(-c3nc4ccc(C(F)(F)F)cc4[nH]3)cc2)cc1)Nc1ccc(F)c(F)c1F [TCMDC-133223] | -19.68 |
| CC1(CCc2ccccc2)N=C(N)N=C(N)C1c1ccc(Cl)c(Cl)c1 (stereo not drawn) [TCMDC-136376] | 33.71 |

| SMILES | % Inhibition [%] |
| --- | --- |
| Nc1nc(N)c2cc(Cc3ccccc3Cl)cnc2n1 [TCMDC-137918] | -87.91 |
| N#Cc1cccc(C(=O)Nc2cccc(-c3ccc(CN4CCCC4)cc3)c2)c1 [TCMDC-132650] | 24.3 |
| CC(=O)Nc1ccc(OCCCCN(Cc2ccccc2OC(F)(F)F)c2ccc(C(F)(F)F)c(C#N)c2)c(Cl)c1 [TCMDC-132788] | 39.51 |
| COc1ccc2nccc(NC(=O)N3CCC(NCc4cc5c(F)ccc(F)c5[nH]4)CC3)c2n1 [TCMDC-140784] | -20.31 |
| O=C(c1cnn(-c2ccccc2)c1C(F)(F)F)N1CCN(c2ccnc3cc(Cl)ccc23)CC1 [TCMDC-123790] | -13.06 |
| CO/C(=C\C=C\c1cc2cc(Cl)c(Cl)cc2[nH]1)C(=O)NCCCN1CCN(c2cccc(O)c2)CC1 [TCMDC-139248] | 6.724 |
| Cc1ccn2cc(-c3ccc(NC(=O)c4ccc(Br)o4)cc3)nc2c1 [TCMDC-124517] | 106.8 |
| CC(=O)Nc1ccc(CN2CCC(CNC(=O)c3cc(-c4cccc(Cl)c4)cs3)C2)cc1 (stereo not drawn) [TCMDC-134457] | -3.132 |
| O=C(Nc1ccc(C(F)(F)F)cc1)NC1CCN(c2ccnc3ccccc23)CC1 [TCMDC-133587] | 54.56 |
| CCc1cc2c(=O)c(-c3nc(C)cs3)c([C@H](N)Cc3ccc(O)cc3)oc2cc1O [TCMDC-124111] | 0.6377 |
| CN1CCC(NCc2cccc(-c3ccc(S(=O)(=O)NCc4ccccc4)cc3)c2)CC1 [TCMDC-132213] | 49.72 |
| COc1ccc2nccc([C@@H](O)CN3CCC(NC(=O)/C=C/c4ccc(Cl)c(C(F)(F)F)c4)CC3)c2c1 [TCMDC-141110] | -13.82 |
| Cc1cccc(-c2cc3cc(Nc4ccnc5cc(-c6nccs6)ccc45)ccc3[nH]2)c1 [TCMDC-138348] | -37.38 |
| O=C(COc1ccc(Cl)cc1)N1CCC(CN2CCC(c3c[nH]c4ccccc34)CC2)CC1 [TCMDC-139943] | -35.41 |
| CC(C)COc1ccc(Cl)cc1Cc1ccc(-c2nc3c(F)cccc3[nH]2)o1 [TCMDC-136661] | 74.56 |
| COc1cc2c(cc1C(F)(F)F)N(C(=O)Nc1cc(Br)cc(-c3cccnc3)c1)CC2 [TCMDC-139024] | 0.01985 |
| CC(C)N1CCN(C(CN2CCN(CCCOc3cccc(F)c3)CC2)c2ccc(F)cc2)CC1 (stereo not drawn) [TCMDC-135493] | 99.24 |
| CCN(CC)CCCC(C)Nc1c2ccc(Cl)cc2nc2ccc(OC)cc12 (stereo not drawn) [TCMDC-125480] | 101 |
| COc1ccc(NC(=O)c2ccc(-c3ccc(-c4cccnc4)cc3)c(C)c2)cc1OCCN(C)C [TCMDC-138989] | 38.05 |
| Cc1cccc2nc(-c3cccc(-c4ccc(CNCc5cnn(-c6ccccc6)n5)cc4)c3)[nH]c12.O=C(O)C(F)(F)F [TCMDC-132965] | -15.5 |
| N#CN1CC[C@H](CS(=O)(=O)c2cccc(Br)c2)C1 [TCMDC-133806] | 9.818 |
